Measurements: PubChem BioAssay (NCATS)
Results filed as inconclusive are left out. Calls of active or inactive are those of the source. Calls follow the shape of the dose curve; as a rule, active = well fitted inhibition curve with a large enough effect; inconclusive = small, poorly fitted or top-dose-only effect; inactive = flat fitted curve, though single readings scatter.

What follows are molecules tested on TAB113 (assay: qHTS profiling for inhibitors of Plasmodium falciparum proliferation (AID 504749; also: nearly all actives have a fitted effect of over 60% in size;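 as to activity, negative = inhibition: 0% = DMSO vehicle and full inhibition = artemisinin control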)). Conditions: P. falciparum in erythrocytes, SYBR Green DNA, 72 h; series mostly up to 28.7 µM; activity, negative = inhibition: at the top concentration.
How it was run: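 Readout was DNA-dye fluorescence from lysed cultures, ex 485/em 535 nm. Parasitized red cells had grown 72 h with compound; data scaled between 0.29 uM artemisinin and DMSO wells and corrected using vehicle-only plates.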
Potency is read from the fitted curve at half-maximal effect.

Row | Compound | activity, negative = inhibition | Potency
1 | C[N+]1(C)CCC(=C(c2ccccc2)c2ccccc2)CC1 | -9.1% [at 12.8 µM] (inactive) | –
2 | CCN(CC)CCOC(=O)C1(c2ccccc2)CCCC1 | – | 0.005 µM (active)
3 | CCC(CC)(CC(=O)Nc1cccc(/C=C/c2nc(C3CCC3)cs2)c1)C(=O)O | -15.7% (inactive) | –
4 | CN1CCN(C2=Nc3cc(F)ccc3Cc3ccccc32)CC1 | -29.3% (inactive) | –
5 | COc1ccc(C(=O)c2ccccc2O)c(O)c1 | -27.1% [at 12.8 µM] (inactive) | –
6 | NCc1ccccc1Sc1ccccc1CO | -29.4% (inactive) | –
7 | C#C[C@]1(OC(C)=O)CC[C@H]2[C@@H]3CCC4=C/C(=N/O)CC[C@@H]4[C@H]3CC[C@@]21CC | -1.93% (inactive) | –
8 | O=[N+]([O-])c1cccc(S(=O)(=O)NCCNS(=O)(=O)c2cccc([N+](=O)[O-])c2)c1 | -20.8% (inactive) | –
9 | Cc1ncc(CO)c(C=O)c1O | 6.65% (inactive) | –
10 | CC(C)[N+](C)(C)CC(O)COc1cccc2ccccc12 (configuration not stated) | -14.7% (inactive) | –
11 | CC(=O)O[C@H]1C[C@@H]2CC[C@@H]3[C@H](CC[C@@]4(C)[C@H]3C[C@H]([N+]3(C)CCCCC3)[C@@H]4OC(C)=O)[C@@]2(C)C[C@@H]1N1CCCCC1 | -28.2% (inactive) | –
12 | CCNC(=O)NCc1cccc(Cl)c1 | 9.94% (inactive) | –
13 | CCOc1ccccc1OCCN[C@H](C)Cc1ccc(OC)c(S(N)(=O)=O)c1 | 4.46% (inactive) | –
14 | CC(=O)O[C@]1(C(C)=O)CC[C@H]2[C@@H]3C=C(Cl)C4=CC(=O)CC[C@]4(C)[C@H]3CC[C@@]21C | – | 7.08 µM (active)
15 | CCOC(=O)Nc1ccc2c(c1)N(C(=O)CCN1CCOCC1)c1ccccc1S2 | 6.56% [at 12.8 µM] (inactive) | –
16 | CC[N+](C)(CC)CCOC(=O)C(O)(c1ccccc1)C1CCCCC1 (configuration not stated) | -15.6% (inactive) | –
17 | CC(C)=CCOc1ccc(/C=C/C(=O)c2ccc(OCC=C(C)C)cc2OCC(=O)O)cc1 | -15.3% (inactive) | –
18 | CCC(C(=O)OCCOCCN(CC)CC)c1ccccc1 (configuration not stated) | -14.1% (inactive) | –
19 | O=C(NC1CCN(CCc2c[nH]c3ccccc23)CC1)c1ccccc1 | -11.4% (inactive) | –
20 | Cc1ccc2c(Br)cc(Br)c(O)c2n1 | – | 12.6 µM (active)
21 | Cc1cc2c(OCC(CNC(C)(C)C)OC(=O)c3ccccc3)cccc2[nH]1 (configuration not stated) | -29.2% (inactive) | –
22 | Cc1cccc(C)c1NC(=O)CN1CCCCCC1 | 0.107% (inactive) | –
23 | CC(=O)NCCCCCC(=O)O | 11.6% (inactive) | –
24 | CCc1ccc(C(=O)C(C)CN2CCCCC2)cc1 (configuration not stated) | -10.6% (inactive) | –
25 | CN(C)CCOC(c1ccc(Cl)cc1)c1ccccn1 (configuration not stated) | -20.9% (inactive) | –
26 | COc1ccc2c(c1)c1c3n2CCN(C)C3=NCC1 | 3.11% (inactive) | –
27 | CO[C@]12C[C@@H](COC(=O)c3cncc(Br)c3)CN(C)[C@@H]1Cc1cn(C)c3cccc2c13 | -28.5% (inactive) | –
